PubChem BioAssay (NCI)
Several values for one entry are separate records, joined by “and”; a condition that tells them apart may be missing. Equal values may be shown once. The panel holds about 79,000 compounds, 15% with a hit somewhere; the sample as a whole holds those more often. A number with no mark means an inactive call. Activity calls are given as the source filed them. No stated cut-off is given here; in the data, active means growth inhibition above about 70%; inactive means the rest.

Assay: NCI Yeast Anticancer Drug Screen. Data for the rad50 strain (AID 155);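 further: 0% = growth of vehicle-only cultures of the same strain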
Conditions: S. cerevisiae rad50 strain growth inhibition, hits give high values; at 50.0 µM unless noted
Protocol: Growth inhibition of yeast strains with defined genetic alterations is measured as a screen for potential anti-cancer activity. Selected strains with alterations in DNA damage repair or cell cycle control were exposed to compounds and growth inhibition was measured relative to vehicle treated controls. The strain used in this assay is rad50

| Structure (SMILES) | growth inhibition |
| --- | --- |
| c1cncc(C2c3[nH]c4ccccc4c3CCN2CCCN2CCCCC2)c1 (stereo not given) | -5.2% |
| N#CCN(CC#N)C1CC=CCC1N(CC#N)CC#N (stereo not given) | -26.2% |
| Nc1nc(N)c(CCCCc2ccccc2)c(Cc2ccccc2)n1 | -10.2% |
| CC[C@H](CC[C@@H](C)[C@H]1CC[C@H]2[C@@H]3CC=C4C[C@@H](O)CC[C@]4(C)[C@H]3CC[C@]12C)C(C)C | 26.8% and -6.4% |
| CC1OC(n2cnc3c(NC(=O)c4ccccc4)ncnc32)C(O)C2OC12 (stereo not given) | -1.15% |
| COc1ccc(C2=C(c3ccccc3)C(=O)C3(c4ccccc4)CC23c2ccc(OC)cc2)cc1 (stereo not given) | -1.25% |
| CN1NC(c2ccccc2)=C(C#N)C(=O)CC1c1ccccc1 (stereo not given) | 6.8% |
| O=c1[nH][nH]c2ccccc12 | 23.1% |
| O=C1C(O)C(O)C(O)C(O)C1O (stereo not given) | 22.7% and -14.6% |
| O=C(F)c1cccc2ccccc12 | -25.9% |
| NCCCOB(OCCCN)OCCCN | 8.3% |
| O=C(CCCN1CCC2(CC1)CC(=O)N(N1CCOCC1)C2=O)c1ccc(F)cc1 | -4.65% |
| O=S1(=O)OCCOS(=O)(=O)C1C1c2ccccc2-c2ccccc21 | 13.4% |
| CCCCCCCCCCC1CC(=O)OC1=O (stereo not given) | 17.2% |
| CC1CCCCN1P(c1ccccc1)N1CCCCC1C (stereo not given) | 28.5% |
| COc1cc(Nc2nc3ccc(C(F)(F)F)cc3nc2C(=O)O)cc(OC)c1OC | 15.8% |
| CCC(O)(c1ccccc1)C(O)(CC)c1ccccc1 (stereo not given) | 15.8% |
| N#Cc1ccc(CC(=O)c2ccccc2)cc1 | -6.05% |
| Cc1cc(C)c2nccc(NCCCN(C)C)c2c1[N+](=O)[O-] | 5.65% |

| Structure (SMILES) | growth inhibition |
| --- | --- |
| Clc1ccc(-c2cn3c(nc4ccccc43)c(-c3ccccc3)n2)cc1 | -7.65% |
| O=C(Oc1ccccc1)C(=O)Oc1ccccc1 | -20.6% |
| S=c1nc2ccccn2c(=S)n1-c1ccccn1 | 33.6% |
| NC1CCC(C(=O)O)CC1 (stereo not given) | -3% and -3.15% |
| NNC(=O)c1c(O)ccc2ccccc12 | 19.2% |
| C=C(Br)CNC(=O)CCC(=O)NCC(=C)Br | -27.5% |
| COc1cc(C2NC(C(=O)O)CS2)cc(OC)c1OC (stereo not given) | -22.4% |
| COCCN=Cc1ccc(N(C)C)cc1 | 4.35% |
| COc1ccccc1OC(=O)c1ccc(Cl)cc1 | 2.2% |
| CCOC(=O)c1[nH]c(C)c(/C=N/O)c1C | 22.9% |
| Cc1nnc2sc(N/N=C/c3ccccc3)nn12 | -35.5% |
| NNC(=O)Oc1cccc2ccccc12 | 22.1% |
| CCOC(=O)N1C(=O)C2C3C=CC(C2C1=O)C1C2C(=O)N(C(=O)OCC)C(=O)C2C31 (stereo not given) | 1.4% |
| Cc1ccc(N2C(=O)CC(NC3CCCCC3)C2=O)cc1 (stereo not given) | -6.2% |
| O=Cc1ccccc1OCCOc1ccccc1C=O | 8.7% |
| COc1ccc(C2OC3=C(Nc4cc(C)c(C)cc4N3)C2=O)cc1 (stereo not given) | 11.2% |
| O=C1OC(=O)C2C(Cl)C(Cl)C12 (stereo not given) | -5.1% |
| c1ccc2cnncc2c1 | 0.35% |
| CC(C)(C)CNCCO | -2.45% |

Same assay, conditions: S. cerevisiae rad50 strain growth inhibition; at 5.0 µM (retest, dose inferred, filed as 0.5); hits give high values

| Structure (SMILES) | growth inhibition [%] |
| --- | --- |
| CCCCNc1ccc(Nc2ccccc2)cc1 | 1 |

Same assay, conditions: S. cerevisiae rad50 strain growth inhibition; at 50.0 µM (retest, dose inferred, filed as 5.0); hits give high values

| Structure (SMILES) | growth inhibition |
| --- | --- |
| CCCCNc1ccc(Nc2ccccc2)cc1 | 95% (active) |
